The values below come from PubChem BioAssay AID1981 (Southern Research Specialized Biocontainment Screening …, 2009).

The whole screen tested about 2,200 compounds, of which about 480 (22%) were called active. How the calls were made is not given here. These entries were drawn from the full list. Measured potencies and affinities stand elsewhere.

This assay in a line: S. Typhimurium GFP fluorescence dose response in modified counterscreen for PhoP regulon inhibitor project (AID 1981). To be noted: 4 h; series mostly up to 150 µM.
As for `O=C(Cc1ccccc1)NCc1ccc(F)cc1`, the result was inactive.

Regarding `Fc1ccccc1CCNCc1cccc(Cl)c1Cl`, the call was inactive. Take `c1coc(CNc2c3c(nc4ncnn24)CCCC3)c1`: the result was inactive. Turning to `O=S(=O)(Nc1ccc2c(c1)nc1n2CCN(Cc2ccccc2)C1)c1ccc(F)cc1`, the result was inactive. With `CCn1c(SCC(=O)Nc2ccc3c(c2)oc2ccccc23)nnc1-c1ccc(N)cc1`, the result was inactive. Then `CC1(C)CC(=O)C2=C(C1)N(c1ccc(F)cc1)C(N)=C(C#N)C2c1cccs1` (stereo not drawn), with “inactive”. Then `O=C(Oc1ccc(N(Cc2cccs2)C2=NS(=O)(=O)c3ccccc32)cc1)c1ccc(Cl)cc1`, with “inactive”.

Turning to `O=C(NCCNc1ccc([N+](=O)[O-])cc1C(F)(F)F)c1ccccc1F`, the compound was called inactive. `O=C(Nc1cnc2ccccc2c1)N1CCOCC1`: the compound was called inactive. As to `CCOC(=O)N1CCN(S(=O)(=O)c2ccc(C(=O)NNc3nc4c(C)cc(C)cc4s3)cc2)CC1`, the compound was called inactive. In the case of `O=C(c1ccco1)c1cn(CC(=O)N2CCCc3ccccc32)c2ccccc12`, the compound was called inactive. In the case of `O=c1cc(O)nc(SCc2ccccc2Cl)[nH]1`, the compound was classed as inactive.

As to `Cc1cc(C(=O)N2CCN(C/C=C/c3ccccc3)CC2)no1`, the call was inactive. As for `Cc1[nH]c2ccccc2c1C(c1ccncc1)N1CCN(c2ccc(F)cc2)CC1` (stereo not drawn), the outcome was inactive.

On to `Cn1cc(-c2nnnn2-c2cccc(C(F)(F)F)c2)c(C(F)(F)F)n1`, for which the call was inactive. Take `COC(=O)CSc1nc(SCc2ccccc2Cl)nc2c1CCCC2`: the call was inactive. For `c1ccc(-c2cc(CSc3nc4ccccc4[nH]3)on2)cc1`, the outcome was inactive. In the case of `N#Cc1nc(Cc2cccc3ccccc23)oc1NCCCN1CCOCC1`, the compound was called inactive. Turning to `Cc1nc2cc(NC(=O)N3CCN(c4ccccn4)CC3)ccc2o1`, the compound was called inactive. For `Oc1ccc(C2NCc3ccccc3-n3cccc32)cc1Cl` (stereo not drawn), the outcome was inactive. On to `CC(=O)c1sc(NC(=O)COc2ccc([N+](=O)[O-])cc2)nc1C`, for which the compound was classed as inactive. Then `CCn1c(SCc2ccc(F)cc2)nc2ccccc2c1=O`, with “inactive”. In the case of `CCCCCc1ccc(OCCC[n+]2ccccc2)c(CCCCC)c1`, the outcome was inactive.

Consider `O=C(CSC1CCCCC1)Nc1ccccc1Br`, for which the compound was classed as inactive. To `COc1ccc(NC(C)C(=O)Nc2ccc(C(C)(C)C)cc2)cc1Cl` (stereo not drawn) belongs “inactive”; to `Cc1cccc(-n2c(O)c(C=NCc3cccnc3)c(=O)[nH]c2=O)c1C`, “inactive”; to `Cc1ccc(C(C[N+](=O)[O-])c2c(C)cc3ccccn23)cc1` (stereo not drawn), “inactive”. In the case of `O=C(O)CCS(=O)(=O)c1ccc(-c2ccccc2)cc1`, the compound was classed as inactive. For `CNC(=O)CSc1nnc(-c2cccnc2)n1CCc1ccccc1`, the compound was classed as inactive. With `Cc1ccc(-c2nc3ccccc3[nH]2)cc1NC(=S)NC(=O)c1ccccc1Br`, the result was inactive.

As to `Cc1ccc(OCc2nnc(SCC(=O)Nc3ccc4c(c3)OCO4)n2C)cc1`, the compound was called inactive.

`CCOc1ccc(/C(O)=C2\C(=O)C(=O)N(CCN(C)C)C2c2cccc(OC)c2OC)cc1Cl` (stereo not drawn): the compound was classed as inactive.

As for `O=C(Cc1cccs1)Nc1cccc(-c2nc3cc4ccccc4cc3[nH]2)c1`, the outcome was inactive.

On to `COc1ccc(Cl)cc1-c1nc(SCC(N)=O)n[nH]1`, for which the call was inactive. With `O=C(OCC#CCSc1nnc(-c2cccc3ccccc23)o1)c1ccco1`, the compound was classed as inactive.

For the compound `COc1ccc(Nc2nc(-c3c[nH]c4ccccc34)cs2)cc1`, the call was inactive. In the case of `CCc1ccccc1NC(=O)c1nnn(CC(=O)Nc2cccc(C)c2C)c1N`, the call was inactive. Regarding `COc1ccccc1NC(=S)NC(=O)C(C)(C)C`, the outcome was inactive.

With `COc1ccccc1N1CCN(C(=O)c2cccc3c(=O)c(C)c(-c4ccccc4)oc23)CC1`, the outcome was inactive. With `CCc1ccc2[nH]c(=O)c(CN(Cc3ccccc3)C(=O)Nc3ccccc3OC)cc2c1`, the compound was called inactive. Take `COC(=O)c1ccc(C)c(NC(=O)CN(c2cc(OC)ccc2OC)S(C)(=O)=O)c1`: the compound was classed as inactive. As for `N#CC1(C#N)COC23CCCCC2C1(C#N)C(=N)O3` (stereo not drawn), the outcome was inactive. Take `COc1ccc(OC)c(-c2cc(C(=O)Nc3c(C)nn(Cc4ccccc4)c3C)no2)c1`: the call was inactive.

On to `Cc1nc2ccccc2n1CC(=O)NCc1ccccc1`, for which the compound was called inactive.

With `CCN1CCN(C(=O)c2ccc3c(=O)n(Cc4ccccc4OC)c(=S)[nH]c3c2)CC1`, the result was inactive. On to `CC(C)Cc1nc2ccc(N)cc2[nH]1`, for which the compound was classed as inactive.

As for `Cc1[nH]c2ccccc2c1C(=O)COC(=O)c1ccc([N+](=O)[O-])s1`, the compound was called inactive. To `Cc1ccc(NC(=O)CSc2nnc(C3CCCCC3)n2N)cc1F` belongs “inactive”. As to `O=C(c1cccnc1Nc1ccc2c(c1)CCC2)N1CCOCC1`, the outcome was inactive. `O=C(Nc1cccn(Cc2c(Cl)cccc2Cl)c1=O)c1ccccc1Cl`: the outcome was inactive.

For the compound `CCCn1c(N)c(C(=O)COC(=O)c2c(C)noc2C)c(=O)n(C)c1=O`, the outcome was inactive. For the compound `CCOC(=O)C1=CSC2=NS(=O)(=O)CCN12`, the call was inactive. Turning to `O=C(CCN1C(=O)COc2ccccc21)NCCN1CCOCC1`, the result was inactive.

Consider `C#CCn1c(=NC(=O)c2cc(Cl)sc2Cl)sc2cc(S(N)(=O)=O)ccc21`, for which the compound was classed as inactive. For `CCN(CC)S(=O)(=O)c1ccc(C(=O)N2CCN=C2SCc2cccnc2)cc1`, the outcome was inactive. As to `Cc1cc(O)ccc1Nc1nc2ccccc2nc1Nc1ccc(O)cc1C`, the outcome was inactive. Then `Cc1cc(Nc2ccccc2)nc2cc(O)ccc12`, with “inactive”; and `Cc1ccc(Nc2cc(C)c3c(O)cccc3n2)cc1C`, with “inactive”; and `Cc1ccc(Nc2cc(C)c3ccc(O)cc3n2)cc1C`, with “inactive”.

With `c1ccc(-n2cnc3cc(NCc4ccccn4)ccc32)cc1`, the compound was called inactive. On to `CCOC(=O)c1[nH]c2ccccc2c1NC(=O)C(C)(C)C`, for which the compound was classed as inactive. `Cn1cc(C(CC(=O)O)C(=O)O)c2ccccc21` (stereo not drawn): the result was inactive. With `CCOc1ccc(-n2c(SCc3nc(-c4ccc(C)cc4)no3)nnc2-c2ccncc2)cc1`, the outcome was inactive. As for `c1cncc(-c2nc(N3CCOCC3)c3ccccc3n2)c1`, the compound was classed as inactive. Then `O=c1[nH]c2cc3c(cc2cc1CN(CCc1ccccc1)Cc1nnnn1CC1CCCO1)OCO3` (stereo not drawn), with “inactive”. Then `CCn1c(=O)c(=O)[nH]c2cc(C(=O)NCC3CCCCC3)ccc21`, with “inactive”; and `CCOC(=O)CNS(=O)(=O)c1c(C)noc1C`, with “inactive”. To `CC1=CC2=NC(=O)/C(=C\c3cc(C)n(-c4ccc(F)cc4)c3C)C(=N)N2O1` belongs “inactive”; to `Cc1ccc(C(=O)CSC2=C(C#N)C(c3ccco3)CC(=O)N2)c(C)c1` (stereo not drawn), “inactive”. In the case of `COCCNC(=S)N(Cc1cccnc1)Cc1ccc(OC)c(OC)c1`, the result was inactive. Turning to `COc1ccc(NC(=O)ON=C2c3ccccc3-c3ccccc32)cc1`, the call was inactive. Consider `COC(=O)c1cc(C#N)c(Oc2ccccc2OC)nc1C`, for which the compound was called inactive. In the case of `O=C(Cn1nc(C(F)(F)F)c2c1CCCCC2)N1CCOCC1`, the compound was called inactive. To `Cc1ccc2occ(/C=N/O)c(=O)c2c1` belongs “inactive”; to `C#CCOc1ccc(/C=C2\SC(=S)N(Cc3cccnc3)C2=O)cc1`, “inactive”; to `c1ccc2oc(SCc3cn4ccccc4n3)nc2c1`, “inactive”. On to `Cc1cc(NC(=O)c2ccco2)ccc1-n1cnnn1`, for which the call was inactive. As for `CCOc1ccccc1Nc1nc2ccccc2n2cnnc12`, the result was inactive. As for `CCn1c(=O)c2c(O)cc(=O)oc2c2ccccc21`, the outcome was inactive. To `Cc1nc([N+](=O)[O-])c(Br)n1CC(=O)c1ccccc1` belongs “inactive”; to `C=CCNc1ncnc2ccc(Br)cc12`, “inactive”; to `O=c1c2c(-c3ccccc3)csc2nc2c3ccccc3c(NCCN3CCOCC3)nn12`, “inactive”.

With `COc1ccc(NC(=O)CSc2nnc(-c3cccs3)n2Cc2ccco2)cc1OC`, the compound was classed as inactive. `CCSc1nc(C2CC2)cc(-c2cccs2)c1C#N`: the compound was called inactive. For the compound `c1ccc2cc(CSCc3nc4ccccc4[nH]3)ccc2c1`, the compound was classed as inactive. Turning to `Cc1ccc(NC(=O)COC(=O)C2(c3ccc(Cl)cc3)CCCC2)cc1`, the outcome was inactive. On to `O=C(CSc1nnc(-c2cccnc2)o1)OC1CCCCC1`, for which the outcome was inactive. To `COc1cccc(NS(=O)(=O)c2c(C)cc(C)cc2C)c1` belongs “inactive”; to `c1ccc2c(C3=NNC(=NC4CC4)SC3)c[nH]c2c1`, “inactive”. For `COc1ccc(NC(=O)CSc2nc(C)cs2)cc1OC`, the call was inactive. Take `c1ccn2c(CNc3ncnc4sccc34)nnc2c1`: the result was inactive. With `CCCCOC(=O)CCNc1n[nH]c(=O)[nH]c1=O`, the compound was called inactive.

For `O=C(Nc1ccc(NC(=O)C23CC4CC(CC(C4)C2)C3)cn1)c1ccco1`, the compound was called inactive.

On to `COC(=O)CCC(=O)Nc1ccc(OC)cc1`, for which the call was inactive. `CC(=O)N/N=C/c1ccc(OCCOc2ccc(Br)cc2)cc1`: the compound was classed as inactive. In the case of `O=C1CCCc2c1cc(C(=O)NCc1ccco1)c(=O)n2-c1ccc(Cl)cc1`, the call was inactive. On to `COc1ccc(OC)c(C2=Nn3c(nnc3-c3cc(OC)c(OC)c(OC)c3)SC2)c1`, for which the result was inactive. Regarding `O=C(Cc1ccc(Cl)cc1)NNS(=O)(=O)c1ccc([N+](=O)[O-])cc1`, the call was inactive.

In the case of `N[C@H](CSCc1ccccc1)C(=O)Nc1ccc([N+](=O)[O-])cc1`, the result was inactive. As for `Cc1ccc(CSCc2nc3ccccc3[nH]2)cc1`, the compound was called inactive. Then `CN1CCCC(OC(=O)CCCC(=O)OC2CCCN(C)C2)C1` (stereo not drawn), with “inactive”; and `O=C(c1ccc(Oc2ccccc2)cc1)c1nc2c(n1O)CCCC2`, with “inactive”; and `CC1CC(C)CN(CCCSc2ccccc2)C1` (stereo not drawn), with “inactive”. Then `CC(Nc1ccc(Br)cn1)c1cc(Cl)ccc1O` (stereo not drawn), with “inactive”; and `O=C(CN1CCN(c2ccccn2)CC1)Nc1ccc(Oc2ccccc2)cc1`, with “inactive”. Then `Cc1nn2c(=O)cc(CSc3nc4ccccc4[nH]3)nc2s1`, with “inactive”; and `CC(=Nc1c(C)n(C)n(-c2ccccc2)c1=O)c1c(O)n(Cc2ccccc2)c(=O)[nH]c1=O`, with “inactive”; and `Cc1cc2nn(-c3ccccc3)nc2cc1NC(=O)c1cccs1`, with “inactive”. On to `NNC(=O)CNC(c1ccccc1)c1cc(Br)ccc1NC(=O)c1ccc(Br)cc1` (stereo not drawn), for which the call was inactive. To `O=C(/C=C/c1ccco1)N/C(=C\c1ccccc1)C(=O)NCCc1nc2ccccc2[nH]1` belongs “inactive”; to `O=C(O)CCc1nn2c3ccccc3n(CCN3CCCCC3)c2nc1=O`, “inactive”; to `O=C(NCc1cccs1)[C@@H]1CSC2c3ccccc3C(=O)N21` (stereo partly drawn), “inactive”. Then `CC(C(=O)NC1CCCc2ccccc21)N1CCN(Cc2ccc3c(c2)OCO3)CC1` (stereo not drawn), with “inactive”.
